Experimental data reported in ChEMBL document CHEMBL4513216, “Probing the Open Global Health Chemical Diversity Library for Multistage-Active Starting Points for Next-Generation Antimalarials” (ACS Infect Dis, 2020).
The campaign covered roughly 69,000 compounds. About 8,600 (12%) showed an effect of 50% or more. Shown is part of a subset that was picked to be rich in strong results.

test system: Plasmodium berghei; test: Screen against P. berghei liver stage (PbLuc), transformed with Luciferase, at 10uM; format: functional, HepG2; details: tested at 10 uM

SMILES | INHIBITION
CC(NC(=O)NCCCc1n[nH]c(N)c1C#N)c1ccc(F)cc1 (stereo not drawn) | -25.8%
COCCN(C)C1COC2(CCN(Cc3cccc(F)c3)CC2)C1 (stereo not drawn) | 26.4%
CN(Cc1ccccc1)CC(O)Cn1cnc2sccc2c1=O (stereo not drawn) | 10.675%
COCC(=O)N1C[C@H](N(C)Cc2cncnc2)[C@H]2OCCC[C@H]21 | 64.7%
COc1cccc(N2CCN(C(C(=O)O)c3ccc(OC)nc3)CC2)c1 (stereo not drawn) | 65.7%
N#CCCN1CCN(S(=O)(=O)c2ccc(Cl)s2)CC1 | 42%
O=C(O)CSc1nnc(-c2cn[nH]c2)n1-c1ccccc1Cl | 9.87%
OC(CN1CCN(Cc2nnc(C3CC3)o2)CC1)c1ccccc1 (stereo not drawn) | -7.06%
COc1c(Br)c(C(=O)NC2CC2)nn1C | 33.3%
O=C(N1CCCC1)N1CCn2c(nnc2C2CCCN2)C1 (stereo not drawn) | 27.5%
COc1ccc(C(C)NCc2ccsc2)cc1Cn1cccn1 (stereo not drawn) | 10.6%
CCN1CCn2c(-c3cccc(F)c3)cnc2C12CCN(C(C)=O)CC2 | 85.2%
COc1cc(CN(C)C(=O)Nc2cc(C)on2)ccc1SC | 40.1%
CC(=O)N1CCC(c2nc3ccc(-c4cccc(F)c4)cn3n2)CC1 | 79.2%
COCC(=O)N1CCC([C@@H]2C[C@H](C(F)(F)F)n3nc(C)cc3N2)CC1 | -6.92%
O=C(CCn1c(C(F)(F)F)cc2cccnc21)N1CCCC1 | 12.3%
COc1cccc(S(=O)(=O)CCN2CCN(CCO)CC2)c1 | 8.24%
CCNCCC(Cc1ccccc1)c1ccco1 (stereo not drawn) | 31.2%
O=C(NCCc1noc(-c2ccccn2)n1)NCC1CCCC1 | -18.3%
CN(C)C(=O)NCc1nnn2c1CN(CC1CCOCC1)CCC2 | -51%
Cc1nc(N2CCCC2)nc2c1CCN(C(=O)N1CCCC1)CC2 | -23.3%
Cn1cc(C2CC(=O)NC23CCN(C(=O)C2CC=CC2)CC3)cn1 (stereo not drawn) | -61.6%
COc1cc(CNCc2ccnc(N3CCCCC3)c2)cc(OC)c1 | 80.9%
O=C(C1CCOCC1)N1CCO[C@H]2[C@@H](OCC3CC3)CC[C@@H]21 | -19.8%
Cc1cccc(CN2CCCC(c3nccs3)C2)n1 (stereo not drawn) | 43.6%

SMILES | INHIBITION
Cc1ccc(NS(=O)(=O)c2cnn(-c3ccccc3)c2)c(C(=O)O)c1 | 22.5%
Cn1ccnc1CN1CCC2(CC1)COC2 | 61.3%
CCCOCC(=O)N1CCCN(Cc2csc(CC)n2)CC1 | 1.75%
CCc1cc(N[C@@H](CC(C)C)C(N)=O)n2nc(C)c(C)c2n1 | 47.7%
COCC(=O)N1C[C@@H](c2cc(O)nc(C)n2)[C@H](c2ccccc2F)C1 | 24.49%
CC(C)[C@H]1CN(C2Cc3ccccc3C2)C[C@@H]1NS(C)(=O)=O | 55%
COc1ccc(C)cc1C(C)NS(=O)(=O)c1ccc2c(c1)CCC(=O)N2 (stereo not drawn) | 54.5%
O=c1cc2c(nn1CN1CCOCC1)CCC2 | -1.58%
Cc1occc1C(=O)N1CCO[C@H]2[C@H](Oc3cccnc3)CC[C@@H]21 | 18.6%
c1ccc(-n2ccc(CN3CCCC(Cn4cncn4)C3)n2)cc1 (stereo not drawn) | 15.3%
COc1cc(Oc2ncccc2C(F)(F)F)ccc1CN1CCCC1 | 88.4%
CN1[C@H](Cn2cccn2)C[C@@H]2CN(C(=O)Cc3cccs3)CC[C@@H]21 | 37.4%
O=S(=O)(c1ccc(N2CCCCC2)c2nonc12)N1CCCCC1 | 30%
Cc1cc(C)cc(CNC(C)c2c(C)nn(C)c2C)c1 (stereo not drawn) | 58%
O=C(c1ccncc1)N1CC[C@H]2[C@H]1CCN2S(=O)(=O)C1CC1 | -69.3%
CN1CCC(NC(=O)[C@H]2CC[C@@H]3[C@@H](CCN3c3ncccn3)O2)CC1 | 18.5%
NC(=O)c1ccc(OCC(=O)N2CCCC(n3cccn3)C2)cc1 (stereo not drawn) | -25.9%
Cc1[nH]ccc1C(=O)N1CCOCC12CCCC2 | 19.3%
COC[C@]12COC[C@H]1CN(Cc1cc(OC)cc(OC)c1)C2 | 35.8%
N#Cc1ccccc1CN1CCC(c2nccn2CC(N)=O)CC1 | -15.3%
O=C(COc1ccccc1NCc1ccoc1)N1CCOCC1 | -5.22%
CS(=O)(=O)NC1CCN(Cc2coc(-c3ccc(Cl)cc3)n2)CC1 | 79.5%
CC1N(C)C(=O)COC12CCN(C(=O)Cc1ccsc1)CC2 (stereo not drawn) | 77.7%
Cc1nc(CNC(=O)NCC(O)c2ccccc2)cs1 (stereo not drawn) | 11.2%
CC(C)CNC(=O)Nc1cccc(OCC#N)c1 | -8.4%

SMILES | INHIBITION
CN(C)C(=O)CO[C@@H]1CC[C@H]2[C@H]1OCCN2c1ncc(F)cn1 | 64.3%
c1ccc(CCCN2CCN(CCn3cncn3)CC2)cc1 | 15.1%
CC(C)C(NC(=O)C1CCCC1)c1cc(O)nc(-c2cccnc2)n1 (stereo not drawn) | 28.925%
CC1=N[C@@]2(CC[C@@H]3CN(CC(C)C)C[C@@H]32)C(=O)N1C | 18.5%
c1ccc(-c2nnc([C@H]3CCN(C4CCC4)C3)o2)cc1 | 46.4%
CN(Cc1ccco1)Cc1ccccc1CNC(=O)c1cc[nH]n1 | 30.1%
CCN(CC)S(=O)(=O)N1CCCC1CC(=O)c1cccs1 (stereo not drawn) | -2.74%
O=C(NCc1nnc2n1CCCCC2)N(Cc1ccncc1)C1CC1 | 26.5%
Cc1ccc(Cn2nc(C)c3c(C(=O)O)c(Cl)c(C4CC4)nc32)cc1 | 31.7%
Cc1cc(C)n(-c2ccc(N3CCC(O)CC3)nc2)n1 | 50.5%
CC(C(=O)NCc1ccc(N2CCCCCC2)nc1)S(C)(=O)=O (stereo not drawn) | -12.2%
COC(=O)CN(CC1CCOC1)C1CC1 (stereo not drawn) | 50.5%
CC(=O)NCC1CCN(CC2CCOc3ccccc3C2)CC1 (stereo not drawn) | 37.8%
Cc1nc(CN2CCC(O)(c3ccccc3F)CC2)c2ccccn12 | 23.9%
CC(C)c1nsc(N2CCOC3(CCCC3)C2)n1 | -10.3%
CSCC(=O)NC1CC(=O)N(CCc2ccccc2)C1 (stereo not drawn) | -17.6%
CCS(=O)(=O)N1CCOC2(CCCN(c3ccc(C)nn3)C2)C1 (stereo not drawn) | 5.65%
CCOc1cc(C)nc(N2CCN(Cc3nccn3C)CC2)n1 | 12.2%
COC(=O)c1ccoc1CN(C)Cc1ccccc1 | 37.1%
COc1ccccc1-n1cc(C(=O)NCCCn2ccnn2)cn1 | -12.5%
COCCNC(=O)CCNc1cc(C)nc(-c2ccncc2)n1 | 24%
CC(C)N1CCN(c2ccc3ccc(C(=O)NC4CCCC4)cn23)CC1 | -7.28%
CCn1nc(C)c2nc(C(C)C)nc(NCC(=O)N3CCOCC3)c21 | 48.2%
